Experimental findings from article PMC7819943, “Rice protein-binding microarrays: a tool to detect cis-acting elements near promoter regions in rice” are described below.

Whole data set: some 35,000 sequences, median “fluorescence intensity (a.u.)” near 10,000, cut for the highest 2% near 52,000. The sample as a whole holds a higher share of the highest values than the screen did.

The test concerns the target T1, OsWOX13 (Oryza sativa, UniProt Q5QMM3 1-267).
T1 sequence: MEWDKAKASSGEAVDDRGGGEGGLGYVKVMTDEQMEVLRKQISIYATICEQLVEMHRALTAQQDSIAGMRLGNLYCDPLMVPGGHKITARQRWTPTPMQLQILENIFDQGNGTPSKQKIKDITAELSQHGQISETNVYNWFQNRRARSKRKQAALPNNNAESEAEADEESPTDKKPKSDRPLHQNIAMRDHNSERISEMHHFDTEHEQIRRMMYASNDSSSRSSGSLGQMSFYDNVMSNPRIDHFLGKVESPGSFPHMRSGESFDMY
As to the kind of experiment: protein-binding microarray (RPBM); PBS, 2% BSA, 51.3 ng/ul salmon testes DNA, 50 uM zinc acetate, 200 nM TF, 25 C, 1 h; high values mean tight binding. Particulars: protein: recombinant; tags: N-terminal polyhistidine and DsRed monomer fusion (pET32a); label: CyDye5-dUTP incorporated in the synthesized complementary strand; 3' TTTTT single-stranded linker to array surface; dsDNA, one strand shown. Put shortly: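 Transcription factors were made in E. coli BL21-CodonPlus as N-terminal fusions to a polyhistidine tag and DsRed, then purified on Ni–NTA. After primer extension with Cy5-dUTP and blocking with 2% BSA, a custom Agilent array was exposed for 1 h at 25 °C to 200 nM protein in PBS, 2% BSA, salmon testes DNA and 50 µM zinc acetate. Washed arrays were scanned on an Axon 4000B, and the binding signal is per-feature fluorescence intensity in arbitrary units.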
Consider “CTTGTCTTATTTGATTGTTGCATTTACATTTATGCAATTTCGGAGTCACCTAGTGCAG”, for which the binding signal was 9350 fluorescence intensity (a.u.).

As for “CAATTGTCCGGATTGAGATATGACTGAAGCGGATGCTGGACGGAGTCACCTAGTGCAG”, the binding signal is 3220 fluorescence intensity (a.u.).

Take “GCTCCGGCGAGGCGAGGTCGGAGATCCCACCGCCGTGTCGCGGAGTCACCTAGTGCAG”: the binding signal is 65500 fluorescence intensity (a.u.).

With “AACCAATTTATATTGTCAGAAGAAAATGCATTATATAGGTCGGAGTCACCTAGTGCAG”, the binding signal is 6730 fluorescence intensity (a.u.).

“ACATTCATATTGATGTTAATGATTCTAGACATATATATCTCGGAGTCACCTAGTGCAG”: the binding signal was 4710 fluorescence intensity (a.u.).

Regarding “GAGCCTAATTACGCCATGATTTGACAATGTGGTGCTACAGCGGAGTCACCTAGTGCAG”, the binding signal is 39300 fluorescence intensity (a.u.).

On to “CTATTGATTGTTGGCGAGCATGTTCTTATCCAGTTGACTTCGGAGTCACCTAGTGCAG”, for which the binding signal is 33100 fluorescence intensity (a.u.).

For “ATCTATAATTAGATTGATATGATTATCTTGTGTACAACAACGGAGTCACCTAGTGCAG”, the binding signal was 37800 fluorescence intensity (a.u.).

In the case of “TAGGTGATTAGTTGATTAATTAATCTTGAGCTCCTCCTAACGGAGTCACCTAGTGCAG”, the binding signal was 58800 fluorescence intensity (a.u.).

Regarding “CTAGACATATATATTTATCTAGATTCATTAACATCCATATCGGAGTCACCTAGTGCAG”, the binding signal was 5320 fluorescence intensity (a.u.).

“TTTCTGATTTACGTGGCTTGTGAGTAGGGCGCCTCCTCATCGGAGTCACCTAGTGCAG”: the binding signal was 8000 fluorescence intensity (a.u.).

On to “TTTAATTGATAAATATTATCAATTATTAAACAGATAAGCGCGGAGTCACCTAGTGCAG”, for which the binding signal was 62800 fluorescence intensity (a.u.).

Regarding “TGGATTTTAAATTAAGTAAATTGCACCAGCGGTCCTTAAACGGAGTCACCTAGTGCAG”, the binding signal was 6480 fluorescence intensity (a.u.).

Turning to “TGGTAATTTTATGATTAAATTGACACTAACAAACTTATAGCGGAGTCACCTAGTGCAG”, the binding signal is 57200 fluorescence intensity (a.u.).

Take “TGTTGTGATTGGTTGAGAAATGTGGGTATGTGAGAAAATACGGAGTCACCTAGTGCAG”: the binding signal was 15200 fluorescence intensity (a.u.).

Consider “AATGAATTTAGATAGATATATATATCTAGATTCATTAGCACGGAGTCACCTAGTGCAG”, for which the binding signal is 7940 fluorescence intensity (a.u.).

For the sequence “ACCCATCACTAATCAGTAATCACAGTATTACTATTAAATTCGGAGTCACCTAGTGCAG”, the binding signal was 9220 fluorescence intensity (a.u.).

For “ATTTAATGTACAATCATGCTTTTCCGTACTAAATTTTGTTCGGAGTCACCTAGTGCAG”, the binding signal was 14800 fluorescence intensity (a.u.).

Consider “TGTGTCATGTTCTGATTGGCTGTGGTTGGTTTGATTTTCTCGGAGTCACCTAGTGCAG”, for which the binding signal is 21100 fluorescence intensity (a.u.).

Take “TTTAATAATTTGTTTATAAAAGAAACTAAAGGGCACTGCTCGGAGTCACCTAGTGCAG”: the binding signal was 12200 fluorescence intensity (a.u.).

For the sequence “CAAATGTAATTTCGCACTATTCTTATCTAATGTTTGACATCGGAGTCACCTAGTGCAG”, the binding signal was 4370 fluorescence intensity (a.u.).

For “TGTGGGATGGATTTGTGGTGATTGAGAGGGTTTGAAAGGGCGGAGTCACCTAGTGCAG”, the binding signal is 15700 fluorescence intensity (a.u.).

“ATGATTAGCAGCTGATTACTGTAGCATTACTGTAGCAAATCGGAGTCACCTAGTGCAG”: the binding signal is 45200 fluorescence intensity (a.u.).

“CTATAATTTGTAGATGATGTAGTATAATTATATTTAATCACGGAGTCACCTAGTGCAG”: the binding signal is 37300 fluorescence intensity (a.u.).

In the case of “GTCATTTTAATTGCAAATGCTTTTATATGTTGTTTCTTTCCGGAGTCACCTAGTGCAG”, the binding signal was 6630 fluorescence intensity (a.u.).

For “CATTTGATTTTCGGTCTGATTTTGTTATTTCACTGGCAATCGGAGTCACCTAGTGCAG”, the binding signal is 24300 fluorescence intensity (a.u.).

In the case of “TGGAATTTTGAGTGTGTGATTGCGTTATTACGTTGCAAGTCGGAGTCACCTAGTGCAG”, the binding signal was 3550 fluorescence intensity (a.u.).

Take “AACGCAATCAGTGGGAGATCAATCGCAAAATCACCATCATCGGAGTCACCTAGTGCAG”: the binding signal was 11000 fluorescence intensity (a.u.).

On to “GTGAATTTGATAGGGCGATAAGGATAATAAACAAGAACATCGGAGTCACCTAGTGCAG”, for which the binding signal was 3540 fluorescence intensity (a.u.).

Take “CCCTCGCCTGGGCCGATCCCCATACATCCCGCGAGCGCGACGGAGTCACCTAGTGCAG”: the binding signal is 3440 fluorescence intensity (a.u.).

In the case of “TGGCCTTGATTTGCTTCCTGAATGTGCCTGCTTCCTTACACGGAGTCACCTAGTGCAG”, the binding signal was 18100 fluorescence intensity (a.u.).

In the case of “TATGAATGCATTATGATTACTATTTGCTAATCATAAGTGGCGGAGTCACCTAGTGCAG”, the binding signal was 11000 fluorescence intensity (a.u.).

As for “CTATTGATTTCTGCTGCTACTTTTCTATACTGTATTTTGTCGGAGTCACCTAGTGCAG”, the binding signal is 15500 fluorescence intensity (a.u.).

“TTAAGATAGAGGAAACATTGATTGTATGCATGCTATATATCGGAGTCACCTAGTGCAG”: the binding signal was 3750 fluorescence intensity (a.u.).

For “CTCAGATTTGATCAGTGGTAATTTCTCATGTAATCTCATTCGGAGTCACCTAGTGCAG”, the binding signal is 10500 fluorescence intensity (a.u.).

For the sequence “ATTTCTTTAATTAATTAATTAATTAACATATATATCCCTTCGGAGTCACCTAGTGCAG”, the binding signal is 60600 fluorescence intensity (a.u.).

Consider “TTGGAGATGATTGATTGGAAATCTTCTTCCAGTCTCCTCTCGGAGTCACCTAGTGCAG”, for which the binding signal is 61700 fluorescence intensity (a.u.).

“TGTAATCTATCAAGAATCCATTACTGAGACACAAATGCATCGGAGTCACCTAGTGCAG”: the binding signal is 4280 fluorescence intensity (a.u.).

Consider “GTCTTGTTCATAATAGACTGGACTCTTTGATTCCTGTGTGCGGAGTCACCTAGTGCAG”, for which the binding signal was 3330 fluorescence intensity (a.u.).

Regarding “TGTTTTACCCTGATTGCGTGAAGTGAAACTATTATTCAGGCGGAGTCACCTAGTGCAG”, the binding signal was 3550 fluorescence intensity (a.u.).

Turning to “TGACTTGATTAATTGCTTCTATGTTTGGCACCCAATTAATCGGAGTCACCTAGTGCAG”, the binding signal is 44900 fluorescence intensity (a.u.).

For “GTTTTCCTAATTAATTGCTAGCTCGATTTGCTCGGTGATCCGGAGTCACCTAGTGCAG”, the binding signal was 29900 fluorescence intensity (a.u.).

“TATAATTGATTATTGTGACCTCATGATAGAGACAAGACCACGGAGTCACCTAGTGCAG”: the binding signal was 53500 fluorescence intensity (a.u.).

As to “CGTACAATATTAATTAAAGTGTTTAAGAAACAGAGACTAGCGGAGTCACCTAGTGCAG”, the binding signal was 3740 fluorescence intensity (a.u.).
